What follows are compounds tested on MAP3K1. Details: concentration: 1 μM, replicates: in singlicate; n = 1.
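Further: KINOMEscan kinase panel screen.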

Compared with Cc1c(Cn2c3ccccc3n3c(=O)cc(N4CCOCC4)nc23)cccc1C(F)(F)F [GSK2306394], Cc1c(Cn2c(C)c(C)n3c(=O)cc(N4CCOCC4)nc23)cccc1C(F)(F)F [GSK2328680] is higher in “%Inh” value: 14% for the first, 16% for the second.

Going from Fc1ccc(-c2nc[nH]c2-c2ccncc2)cc1 [SB-217360] to Fc1ccc(-c2nn3cccc(F)c3c2-c2ccncc2)cc1 [GW475620], the “%Inh” value rises from 0% to 9%.

Going from COc1cccc(CNC(=O)NC2CCN(c3ccnc(Nc4ccc(F)cc4)n3)C2)c1 (centres unmarked) [GSK1379723] to COC(=O)c1cccc(NC(=O)NC2CCN(c3ccnc(Nc4ccc(F)cc4)n3)C2)c1 (centres unmarked) [GSK1379725], the “%Inh” value rises from 7% to 8%.

First: Cc1ccccc1-c1cc(-c2c[nH]nc2-c2ccccn2)ccn1 [GW680061]
Second: COc1ccc2cc(-c3nc(-c4ccccc4C(C)C)[nH]c3-c3ccncc3)ccc2c1 [SB-660566]
The “%Inh” value of the first is lower: 10% for the first, 20% for the second.

Compared with COC(=O)C(NC(=O)NC1CCN(c2ccnc(Nc3ccc(F)cc3)n2)C1)c1ccccc1 (centres unmarked) [GSK1379712], COC(=O)c1cccc(NC(=O)NC2CCN(c3ccnc(Nc4ccc(OC)cc4)n3)C2)c1 (centres unmarked) [GSK1379746] is lower in “%Inh” value: 6% for the first, 0% for the second.

Going from O=C1NC(=O)C(c2ccc(Cl)cc2)=C1Nc1ccc(O)cc1 [SB-340867] to Cc1ccc(NC(=O)Nc2ccc(Cl)cc2)cc1-c1ccc(C(=O)Nc2ccncc2)cc1 [GSK1398472], the “%Inh” value rises from 0% to 3%.

Compared with COc1cc2ncnc(Nc3cccc(Br)c3)c2cc1OC.Cl [GI230329], CS(=O)(=O)CCNCc1nc(-c2ccc3ncnc(Nc4ccc(OCc5ccccc5)c(Cl)c4)c3c2)cs1.Cl [GW582764] is higher in “%Inh” value: 2% for the first, 6% for the second.

CC(=O)c1c(C)c2cnc(Nc3ccc(N4CCNCC4)cn3)nc2n(C2CCCC2)c1=O and CC(=O)c1c(C)c2cnc(Nc3ccn(C)n3)nc2n(C2CCCC2)c1=O are the same in “%Inh” value: 0% for the first, 0% for the second.

CCc1ccc(-c2ccc3c(c2)-c2n[nH]cc2S(=O)(=O)N3C)cc1 and Cc1cccc2c(-c3ccncn3)c(-c3ccc(F)cc3)nn12 [GW515532] are the same in “%Inh” value: 0% for the first, 0% for the second.

Compared with CC(C)c1cc(-c2ccc3c(N)n[nH]c3c2)nc(N)n1 [GSK2250882], CC[C@@H]1CO[C@H](C(=O)Nc2ccccc2)CN1c1cc(-c2ccc3c(N)n[nH]c3c2)nc(NC)n1 [GSK2376236] is higher in “%Inh” value: 0% for the first, 21% for the second.

Going from COc1ccc(Nc2nccc(N3CCC(NC(=O)C(C)c4ccc(Cl)cc4)CC3)n2)cc1 (centres unmarked) [GSK1379812] to CS(=O)(=O)Cc1ccc(Nc2nccc(-c3c(-c4cccc(NC(=O)C5CCCCC5)c4)nn4ncccc34)n2)cc1 [GSK350559], the “%Inh” value rises from 12% to 30%.

Cc1ccc(NC(=O)c2ccc(Cl)cc2)cc1-c1ccc(C(=O)Nc2ccncc2)cc1 [GSK1398467] and Cc1ccc(NC(=O)Nc2ccccc2F)cc1-c1ccc(C(=O)Nc2ccncc2)cc1 [GSK1398477] are the same in “%Inh” value: 12% for the first, 12% for the second.

Compared with Cl.Cl.Cl.N#Cc1ccc(CCNc2nccc(-c3cccc(CN4CCNCC4)c3)n2)cc1 [GSK2137462], CCCCc1nn2ncccc2c1-c1ccnc(NC2CC2)n1 [GW684374] is lower in “%Inh” value: 15% for the first, 3% for the second.

Going from COc1cccc(NC(=O)Nc2ccc(C)c(-c3ccc(C(=O)Nc4ccncc4)cc3)c2)c1 [GSK1398474] to Cc1ccc(-c2nc(Nc3ccncc3)c3ccccc3n2)s1 [GSK189015], the “%Inh” value rises from 13% to 40%.

First: CSc1ccc(-c2nc3n(c2-c2ccncc2)CCC3)cc1 [SKF-105561]
Second: Fc1ccc(-c2nc3n(c2-c2ccncc2)CCS3)cc1 [GI98581]
The “%Inh” value of the first is lower: 0% for the first, 13% for the second.

Compared with Cc1cnc(N)c(/C=C/c2cncc(C(=O)NCCc3ccc(Cl)cc3Cl)c2)c1.Cl [GSK190937], CNC(=O)c1ccc(C)c(-n2c(C)cc(OCc3ccc(F)cc3F)c(Br)c2=O)c1 is lower in “%Inh” value: 7% for the first, 0% for the second.

First: CCn1c(-c2c(N)noc2C)nc2cnccc21 [SB-737856]
Second: COc1ccc(CSc2nnc(-c3ccc4nccn4c3)o2)cc1C(F)(F)F
The “%Inh” value of the first is lower: 0% for the first, 15% for the second.

Going from O=c1cc(N2CCOCC2)nc2n(Cc3ccccc3F)ccn12 [GSK2297428] to O=C(Nc1n[nH]c2nc(-c3cccs3)c(Br)cc12)C1CC1 [SB-735297], the “%Inh” value rises from 2% to 12%.

For CC(C)c1ccc(O)cc1Nc1ccnc2ccc(C(F)(F)F)cc12 [GW482059], the “%Inh” value was 0%.

The compounds below were run on MAP3K2. Details: concentration: 1 μM, replicates: in singlicate; n = 1.

Going from Cc1c(Cn2c3ccccc3n3c(=O)cc(N4CCOCC4)nc23)cccc1C(F)(F)F [GSK2306394] to Cc1c(Cn2c(C)c(C)n3c(=O)cc(N4CCOCC4)nc23)cccc1C(F)(F)F [GSK2328680], the “%Inh” value falls from 2% to 0%.

Compared with Fc1ccc(-c2nc[nH]c2-c2ccncc2)cc1 [SB-217360], Fc1ccc(-c2nn3cccc(F)c3c2-c2ccncc2)cc1 [GW475620] is lower in “%Inh” value: 18% for the first, 8% for the second.

First: COc1cccc(CNC(=O)NC2CCN(c3ccnc(Nc4ccc(F)cc4)n3)C2)c1 (centres unmarked) [GSK1379723]
Second: COC(=O)c1cccc(NC(=O)NC2CCN(c3ccnc(Nc4ccc(F)cc4)n3)C2)c1 (centres unmarked) [GSK1379725]
The “%Inh” value of the first is lower: 0% for the first, 11% for the second.

Compared with Cc1ccccc1-c1cc(-c2c[nH]nc2-c2ccccn2)ccn1 [GW680061], COc1ccc2cc(-c3nc(-c4ccccc4C(C)C)[nH]c3-c3ccncc3)ccc2c1 [SB-660566] is higher in “%Inh” value: 1% for the first, 28% for the second.

COC(=O)C(NC(=O)NC1CCN(c2ccnc(Nc3ccc(F)cc3)n2)C1)c1ccccc1 (centres unmarked) [GSK1379712] and COC(=O)c1cccc(NC(=O)NC2CCN(c3ccnc(Nc4ccc(OC)cc4)n3)C2)c1 (centres unmarked) [GSK1379746] are the same in “%Inh” value: 0% for the first, 0% for the second.

First: O=C1NC(=O)C(c2ccc(Cl)cc2)=C1Nc1ccc(O)cc1 [SB-340867]
Second: Cc1ccc(NC(=O)Nc2ccc(Cl)cc2)cc1-c1ccc(C(=O)Nc2ccncc2)cc1 [GSK1398472]
The “%Inh” value of the first is lower: 0% for the first, 16% for the second.

Compared with COc1cc2ncnc(Nc3cccc(Br)c3)c2cc1OC.Cl [GI230329], CS(=O)(=O)CCNCc1nc(-c2ccc3ncnc(Nc4ccc(OCc5ccccc5)c(Cl)c4)c3c2)cs1.Cl [GW582764] is lower in “%Inh” value: 33% for the first, 3% for the second.

CC(=O)c1c(C)c2cnc(Nc3ccc(N4CCNCC4)cn3)nc2n(C2CCCC2)c1=O and CC(=O)c1c(C)c2cnc(Nc3ccn(C)n3)nc2n(C2CCCC2)c1=O are the same in “%Inh” value: 0% for the first, 0% for the second.

CCc1ccc(-c2ccc3c(c2)-c2n[nH]cc2S(=O)(=O)N3C)cc1 and Cc1cccc2c(-c3ccncn3)c(-c3ccc(F)cc3)nn12 [GW515532] are the same in “%Inh” value: 0% for the first, 0% for the second.

Going from CC(C)c1cc(-c2ccc3c(N)n[nH]c3c2)nc(N)n1 [GSK2250882] to CC[C@@H]1CO[C@H](C(=O)Nc2ccccc2)CN1c1cc(-c2ccc3c(N)n[nH]c3c2)nc(NC)n1 [GSK2376236], the “%Inh” value falls from 2% to 0%.

Compared with COc1ccc(Nc2nccc(N3CCC(NC(=O)C(C)c4ccc(Cl)cc4)CC3)n2)cc1 (centres unmarked) [GSK1379812], CS(=O)(=O)Cc1ccc(Nc2nccc(-c3c(-c4cccc(NC(=O)C5CCCCC5)c4)nn4ncccc34)n2)cc1 [GSK350559] is higher in “%Inh” value: 0% for the first, 15% for the second.

First: Cc1ccc(NC(=O)c2ccc(Cl)cc2)cc1-c1ccc(C(=O)Nc2ccncc2)cc1 [GSK1398467]
Second: Cc1ccc(NC(=O)Nc2ccccc2F)cc1-c1ccc(C(=O)Nc2ccncc2)cc1 [GSK1398477]
The “%Inh” value of the first is lower: 0% for the first, 5% for the second.

First: Cl.Cl.Cl.N#Cc1ccc(CCNc2nccc(-c3cccc(CN4CCNCC4)c3)n2)cc1 [GSK2137462]
Second: CCCCc1nn2ncccc2c1-c1ccnc(NC2CC2)n1 [GW684374]
The “%Inh” value of the first is higher: 5% for the first, 0% for the second.

COc1cccc(NC(=O)Nc2ccc(C)c(-c3ccc(C(=O)Nc4ccncc4)cc3)c2)c1 [GSK1398474] and Cc1ccc(-c2nc(Nc3ccncc3)c3ccccc3n2)s1 [GSK189015] are the same in “%Inh” value: 0% for the first, 0% for the second.

Going from CSc1ccc(-c2nc3n(c2-c2ccncc2)CCC3)cc1 [SKF-105561] to Fc1ccc(-c2nc3n(c2-c2ccncc2)CCS3)cc1 [GI98581], the “%Inh” value rises from 3% to 6%.

Cc1cnc(N)c(/C=C/c2cncc(C(=O)NCCc3ccc(Cl)cc3Cl)c2)c1.Cl [GSK190937] and CNC(=O)c1ccc(C)c(-n2c(C)cc(OCc3ccc(F)cc3F)c(Br)c2=O)c1 are the same in “%Inh” value: 0% for the first, 0% for the second.

Going from CCn1c(-c2c(N)noc2C)nc2cnccc21 [SB-737856] to COc1ccc(CSc2nnc(-c3ccc4nccn4c3)o2)cc1C(F)(F)F, the “%Inh” value rises from 17% to 30%.

First: O=c1cc(N2CCOCC2)nc2n(Cc3ccccc3F)ccn12 [GSK2297428]
Second: O=C(Nc1n[nH]c2nc(-c3cccs3)c(Br)cc12)C1CC1 [SB-735297]
The “%Inh” value of the first is lower: 0% for the first, 7% for the second.

CC(C)c1ccc(O)cc1Nc1ccnc2ccc(C(F)(F)F)cc12 [GW482059] was tested, and the “%Inh” value was 0%.

Source: article PMC5540273 (PLoS ONE, 2017)
